The list is not random: actives were taken first. Their share in the collection is about 2.2%.
ATXN2 expr inh – Primary qHTS for Inhibitors of ATXN expression. HEK-293 ATXN2-luciferase reporter, luminescence, 24 h. Potency, µM (highest dose often 57 µM), hits mostly inhibitors. hit rate 0.72% among 360,000. AID 1745845, 2022; also: nearly all actives have a fitted effect of over 55% in size
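qHTS (up to 57 uM final) was run with 24 h compound exposure of reporter cells at 37 °C. Each well was multiplexed: SteadyGlo luminescence measured ATXN2-luciferase expression after a fluorogenic Gly-Phe-AFC viability readout (25 uM final).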
mIDH1 inhibitor – qHTS for Inhibitors of mutant isocitrate dehydrogenase 1 (IDH1): qHTS; IDH1-R132H enzyme, NADPH consumption, diaphorase/resazurin fluorescence; Potency, µM (titrated, usually from 76.6 µM), most hits filed as inhibitors; hit rate 0.093% among 390,000; AID 602179, 2012; also: nearly all actives have a fitted effect of over 65% in size
Target sequence (O75874 whole entry R132H, stated change not applied): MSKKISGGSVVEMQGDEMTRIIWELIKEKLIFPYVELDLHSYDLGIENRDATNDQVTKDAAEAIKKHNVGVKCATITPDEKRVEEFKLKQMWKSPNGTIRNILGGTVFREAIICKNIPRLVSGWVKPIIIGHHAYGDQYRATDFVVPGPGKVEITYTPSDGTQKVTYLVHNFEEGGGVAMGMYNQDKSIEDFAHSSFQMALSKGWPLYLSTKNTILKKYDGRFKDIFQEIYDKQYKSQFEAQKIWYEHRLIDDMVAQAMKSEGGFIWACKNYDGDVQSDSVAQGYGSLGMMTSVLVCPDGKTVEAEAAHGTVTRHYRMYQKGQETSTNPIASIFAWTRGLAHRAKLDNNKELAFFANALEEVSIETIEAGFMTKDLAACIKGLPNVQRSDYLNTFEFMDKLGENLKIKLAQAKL
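IDH1-R132H (0.5 ug/mL dispensed) in pH 7.5 Tris buffer was preincubated 30 min with compound, then given a substrate mix of 0.016 mM NADPH and 2 mM alpha-KG for 80 min at room temperature; remaining NADPH was read by diaphorase/resazurin fluorescence.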
ATXN viability – Viability Counterscreen for Primary qHTS for Inhibitors of ATXN expression; S2 cells (HEK-293 line with an ATXN2-luciferase reporter) viability, CellTiter-Fluor protease fluorescence, 24 h; Potency, µM (titrated, usually from 56.7 µM), actives largely listed as cytotoxic; hit rate 0.49% among 400,000; AID 651635, 2014; also: nearly all actives have a fitted effect of over 40% in size
HepG2 viability – qHTS for Inhibitors of TGF-b: Cytotox Counterscreen; hit rate 0.76% among 410,000; Potency, µM (doses to about 46.1 µM), usual class: cytotoxic; HepG2 CAGA-GFP viability, ATP luminescence, 18 h; AID 588856, 2011
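CellTiter-Glo luminescence gave cytotoxicity after 18 hours at 37 degrees C. The cells were HepG2 CAGA-GFP in 1% FBS DMEM, stimulated with 500 pg/mL TGF-beta after compound addition. %Activity was normalised to no-cell wells (complete cell-killing) and DMSO (no toxicity), and curves were fitted and classified.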
LDHA inh – qHTS assay for inhibitors of human lactate dehydrogenase. L-lactate dehydrogenase A chain (Homo sapiens), P00338. purified LDHA, NADH/diaphorase-resazurin fluorescence; hits give low values. activity change, % (values are at about 110 or 230 µM). hit rate 0.15% among 480,000; in the data active = activity change below about -30%; inconclusive = mostly about -25% to -30%
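LDH5 2 nM; NADH 0.06 mM, pyruvate 0.2 mM; 200 mM Tris pH 7.4, EDTA, Tween-20; 5 min RT. Detection: diaphorase 0.133 mg/mL + resazurin 37 µM, fluorescence ex540/em590 at 0 and 20 min; normalized to enzyme-free and DMSO wells.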
TGFb inhibitor – qHTS for Inhibitors of TGF-b | HepG2 CAGA-GFP TGF-b/SMAD3 reporter, GFP fluorescence, 18 h; TGF-beta stimulated, 500 pg/mL final | Potency, µM (series often up to 46.1 µM), most hits filed as inhibitors | hit rate 1.2% among 410,000 | AID 588855, 2011; also: nearly all actives have a fitted effect of over 65% in size
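HEPG2 CAGA-GFP cells (1000/well, DMEM with 1% FBS) were pre-incubated 2 h at 37 degrees C, given compound by pin tool, then stimulated with TGF-beta at 500 pg/mL final for 18 h before per-cell GFP fluorescence imaging.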
Hits are given with their value; n = inactive; u = inconclusive; x = no result shown. Unless noted, calls follow the shape of the dose curve; as a rule, active = well fitted curve in the direction sought with a large enough effect; inconclusive = small, poorly fitted or top-dose-only effect, or another doubt; inactive = no such curve, though single readings can be large; an effect the other way counts as inactive or inconclusive.

SMILES	ATXN2 expr inh	mIDH1 inhibitor	ATXN viability	HepG2 viability	LDHA inh	TGFb inhibitor
COc1ccc(-c2nnc(C3CCN(C(=O)c4ccccc4F)CC3)o2)cc1	3.16µM	n	3.16µM	n	n	u
COc1ccc(CNC(=O)CCN2C(=O)c3ccccc3S2(=O)=O)cc1	n	n	n	n	n	n
Cc1cc(NC2CCCCC2)nc(NCc2ccccc2)n1	u	n	u	n	n	14µM
O=c1cc(O)c(-c2ccc(Cl)cc2)c(Cl)[nH]1	n	n	n	n	n	n
O=c1nccc(Nc2ccccc2)[nH]1	x	n	n	n	n	n
COc1cccc(-c2nn3c(-c4cccc(C)c4)nnc3s2)c1	n	n	n	n	n	n
O=C(O)C(c1ccccc1)N1C(=O)/C(=C/c2cccs2)SC1=S (centres undefined)	n	n	n	n	n	n
Cc1cnc(NC(=O)CSC(=S)N2CCOCC2)s1	n	n	n	n	n	n
CN(CC(=O)Nc1ccccc1Cl)C(=O)c1cccc(-n2cccc2)c1	n	n	n	n	n	n
COC(=O)C1=C(\O)CCCC/C=C\1C(=O)O	n	n	n	2.8µM	n	n
O=[N+]([O-])c1ccccc1S(=O)(=O)N1CCN(C2CCN(Cc3ccccc3)CC2)CC1	n	n	n	n	-34	n
Cc1noc(C)c1C(=O)Nc1nc2ccc(Cl)cc2s1	n	n	n	n	n	u
O=C(Oc1cccc2ccccc12)c1ccccc1	n	n	n	n	n	n
Cc1cc(C(=O)CN2C(=O)NC3(CCCc4ccccc43)C2=O)c(C)n1Cc1ccccc1 (centres undefined)	n	n	n	n	n	u
CCCS(=O)(=O)NC(=O)C1(C)CCN(C(=O)c2cc(OC)c(OC)c(OC)c2)C1 (centres undefined)	n	x	n	n	n	u
O=C(Oc1cccc2c(O)cccc12)c1ccccc1	n	n	u	n	n	14µM
COc1ccccc1-c1ncn(Cc2cccc(-c3ccccc3)c2)c1CC(C)C	11.2µM	x	11.2µM	x	n	x
CCOc1cc(/C=C(\C#N)C(=O)Nc2cccc(C(=O)O)c2)ccc1OCc1ccccc1Cl	n	33µM	n	n	n	n
COc1cc(OC)nc(Nc2nc(C(N)Cc3ccc(C(F)(F)F)cc3)cs2)n1 (centres undefined)	u	x	u	10µM	n	u
Cn1ccc2c(-c3ccc(C(F)(F)F)cc3)cc3c(c21)C1CCC3O1 (centres undefined)	n	x	n	n	n	u
O=C(COC(=O)Cc1ccccc1F)Nc1ccc(F)cc1F	n	n	n	3.5µM	n	n
COc1ccc(-c2c(C)c3ccc(O)c(CN4CCOCC4)c3oc2=O)cc1	n	n	x	n	n	n
O=[N+]([O-])c1ccc(-c2nc(Nc3ccccc3)c3ccccc3n2)cc1	x	x	x	x	n	x
O=C(CN1C(=O)c2ccccc2S1(=O)=O)c1ccc2c(c1)OCCO2	x	n	n	n	n	n
CCOc1ccc(-c2nc(CSCC(=O)N3CCN(c4cccc(OC)c4)CC3)c(C)o2)cc1	u	n	u	n	n	n
SMILES	ATXN2 expr inh	mIDH1 inhibitor	ATXN viability	HepG2 viability	LDHA inh	TGFb inhibitor
COc1ccc(C(=O)N2CC(=O)Nc3ccc(C)cc3C2c2ccccc2)c(OC)c1 (centres undefined)	n	n	n	n	n	n
CCn1c(SCC(=O)OC)nnc1C1CCCCC1	n	n	n	n	n	n
CCOC(=O)COc1ccc(S(=O)(=O)Nc2ccc(C)cc2)cc1	n	n	n	n	n	n
CCCC[C@@H]1CNC(=S)N1CC1CCCCC1	u	n	u	n	n	n
CCc1ccccc1NC(=O)CSc1nnc([C@@H](N)CC(C)C)o1	x	x	x	x	n	x
COc1cc(/C=C/c2ccc3cccc(O)c3n2)cc(OC)c1OC	16µM	n	u	n	n	u
CC(=O)Nc1ccc(NC(=O)Cc2ccc(-c3ccccc3)cc2)cc1	x	n	n	n	n	n
CC1C(=O)C(C)C(c2cc(Br)ccc2O)NC1c1cc(Br)ccc1O (centres undefined)	u	n	u	n	n	16µM
CC(C)NCC(O)COCCOc1ccc(Cl)cc1 (centres undefined)	x	n	n	n	n	n
O=C(NC(Nc1ncc(S(=O)(=O)c2ccc([N+](=O)[O-])cc2)s1)(C(F)(F)F)C(F)(F)F)c1ccc(Cl)cc1	14µM	n	u	n	n	u
CCN(C(=O)CSc1nc2ccccc2nc1Cc1cccc(OC)c1)c1cccc(C)c1	x	n	x	n	n	16µM
CCOc1ccc(-c2ccc(NS(=O)(=O)c3cc(C)ccc3OC)cc2)nn1	n	n	u	n	n	n
COc1cc(SC)ccc1C(=O)Nc1nc2ccccc2[nH]1	0.32µM	n	n	10µM	n	n
NNS(=O)(=O)c1ccc2c(c1)Cc1cc(S(=O)(=O)NN)ccc1-2	n	n	n	n	-35	n
CCN1C(=NCc2cccc(C(F)(F)F)c2)N[C@@H](c2cccc(C(F)(F)F)c2)C(C(=O)OC)=C1C	x	x	x	n	n	3.5µM
Cc1cc(C)nc(Nc2nc(C(N)Cc3ccc(C(F)(F)F)cc3)cs2)n1 (centres undefined)	n	x	u	22µM	n	u
O=[N+]([O-])c1ccc(-c2nc(C(Cl)Cl)c3ccccc3n2)cc1	4µM	n	u	n	n	n
CCCCOC(=O)c1ccc(NS(=O)(=O)c2c(C)nc3scc(C)n3c2=O)cc1	n	n	n	n	n	11.2µM
Cc1nc2ccc(NC(=O)CCS(=O)(=O)c3ccccc3)cc2s1	x	n	n	n	n	n
CCCOC(=O)c1ccc(Nc2nc(C(=O)OCC)nc3ccccc23)cc1	x	x	x	x	-34	x
O=C(Nc1nn[nH]n1)c1cccc([N+](=O)[O-])c1	n	n	n	n	n	n
Cc1ccc(Nc2nc(NCc3ccco3)c3ccccc3n2)cc1	u	n	n	n	n	11µM

High-throughput results as filed in PubChem.
